40 compounds from PubChem BioAssay (NCATS) can be followed below.

Structures are written as SMILES. Where “and” joins values, the source holds several entries; their conditions need not be identical. Equal values may be shown once. Inconclusive results are not listed. Unmarked numbers belong to inactive results. Calls come from the whole dose curve; as a rule, active = well fitted activation curve with a large enough effect; inconclusive = small, poorly fitted or top-dose-only effect; inactive = no such curve, though single readings can be large or run the other way.

The target in this experiment is Cellular tumor antigen p53 (Homo sapiens) (UniProt P04637). Put plainly: Primary qHTS for small molecule compounds that upregulate eGFP-tagged delta133p53alpha (in N-terminal) cells. (AID 2060322).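 Note: series mostly up to about 56 µM; 0% = DMSO vehicle and 100% = reference activator; nearly all actives have a fitted effect of over 75% in size.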 As to conditions: NCI-H358 eGFP-delta133p53alpha fluorescence, 24 h; activation: stronger effect = higher value. The method, boiled down: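 NCI-H358 cells pre-induced 24 h with 10 ng/ml doxycycline to express N-terminal eGFP-delta133p53alpha, then dosed 24 h at 37C without doxycycline; fixed, Hoechst-stained, GFP intensity by laser scanning cytometry, normalized to DMSO (0%) and 57.5 uM 5-azacytidine (100%).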
Sequence of Cellular tumor antigen p53 (Homo sapiens) (P04637 whole entry, looked up): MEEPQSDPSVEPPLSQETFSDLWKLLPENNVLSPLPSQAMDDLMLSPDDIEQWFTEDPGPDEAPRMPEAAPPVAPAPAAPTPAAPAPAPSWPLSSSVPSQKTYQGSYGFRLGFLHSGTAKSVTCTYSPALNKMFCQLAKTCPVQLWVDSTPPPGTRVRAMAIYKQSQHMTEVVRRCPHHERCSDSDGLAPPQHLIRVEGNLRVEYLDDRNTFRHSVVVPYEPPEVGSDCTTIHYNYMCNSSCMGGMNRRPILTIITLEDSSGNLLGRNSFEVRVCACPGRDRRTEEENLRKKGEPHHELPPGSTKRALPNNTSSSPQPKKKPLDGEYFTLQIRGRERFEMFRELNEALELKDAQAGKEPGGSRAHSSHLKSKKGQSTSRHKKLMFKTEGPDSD
In the case of `CC(C)(O)c1ccn2c(-c3ccc(F)c(-c4ccc(F)cc4C#N)c3)cnc2c1F`, the activation is -22.4%. Turning to `COc1ccccc1N1CCN(CC[C@@](C)(C(=O)C2CCCCC2)c2ccccc2)CC1`, the activation is 8.11%. To `O=C1CSc2ccccc2N1Cc1cccc(C(F)(F)F)c1` belongs 3.34%; to `CCOc1ccc(CCNC(=O)c2cc3sc(Cl)cc3n2C)cc1OCC`, -10.5%. To `CCOC(=O)C(CCc1ccccc1)NC1CSC(c2cccs2)CN(CC(=O)O)C1=O` (stereo not given) belongs -0.477%. To `c1ccc(CN(CC2=NCCN2)c2ccccc2)cc1` belongs 0.837% and -3.82%. For `CC(F)(F)CN1CCOc2c(nn(-c3ccccc3Cl)c2-c2ccc(Cl)cc2)C1=O`, the activation was 10%. For `Cc1ccc(N2CCN(CCC3NC(=O)c4ccccc43)CC2)cc1C` (stereo not given) the value was -7.16%; for `CO[C@@H]1[C@@H](O[C@H]2O[C@@H](C)[C@H](O[C@@H]3C[C@](C)(O)[C@H](O)[C@@H](C)O3)[C@@H](N(C)C)[C@@H]2O)[C@@H](CC=O)C[C@@H](C)[C@@H](O[C@H]2CC[C@H](N(C)C)[C@H](C)O2)/C=C/C=C/C[C@@H](C)OC(=O)C[C@H]1O`, -1.43%. For `c1ccc(-c2csc(N3CCOCC3)n2)cc1` the value was -7.16%; for `Cc1cc(CN)cc(C)c1NC(=O)c1ccc(-c2cc(Cl)ccc2Cl)o1`, 6.68%; for `CC(=O)SCC(=O)c1ccc(NS(=O)(=O)c2ccc(OCCCN(C)C)cc2)nc1`, 10%. With `O=C(/C=C/c1c(C(=O)O)[nH]c2cc(Cl)cc(Cl)c12)Nc1ccccc1`, the activation is -11.9%. With `CC(C)c1ccc(NC(=O)Cn2cnc3c2c(=O)n(C)c(=O)n3C)cc1`, the activation was -14.8%. For `COc1ccc(C2Sc3ccccc3N(CCN(C)C)C(=O)C2OC(C)=O)cc1` (stereo not given) the value was -11.5%; for `COc1ccccc1CN[C@H]1CCCN[C@H]1c1ccccc1`, -3.82%; for `COc1cnc(-n2cnc(C)n2)c2[nH]cc(C(=O)C(=O)N3CCN(C(=O)c4ccccc4)CC3)c12`, 3.34%. To `N#CC(c1ccnc(OCc2ccc(CN3CCOCC3)cc2)n1)c1nc2ccccc2s1` (stereo not given) belongs 0.477%; to `COc1cc(Br)c(S(=O)(=O)Nc2ccc(C(F)(F)F)c(O[C@@H]3CCN(C)C3)c2)cc1OC`, 12.4%; to `Oc1ccc([C@H]2COc3cc(O)ccc3C2)cc1`, -10.5%.

Turning to `Cc1onc(-c2ccccc2)c1C(=O)N1CCN(c2ccc([N+](=O)[O-])cc2Cl)CC1`, the activation was -0.477%.

Turning to `CCCCC(=O)N1c2ccccc2NC2=C(C(=O)CCC2)C1c1ccccc1Cl` (stereo not given), the activation was -4.77%. `CO[C@H]1C=CO[C@@]2(C)Oc3c(C)c(O)c4c(O)c(c5c(c4c3C2=O)NC2(CCN(CC(C)C)CC2)N=5)=NC(=O)C(C)=CC=C[C@H](C)[C@H](O)[C@@H](C)[C@@H](O)[C@@H](C)[C@H](OC(C)=O)[C@H]1C`: the activation was 0.549%. For `CN(C)CCCNc1nc(CN2CCN(C(c3ccc(Cl)cc3)c3ccc(Cl)cc3)CC2)nc2ccccc12` the value was 16.2%; for `CCCCNc1nc(N)c2[nH]c(=O)n(Cc3ccc(OCCN(C)C)nc3)c2n1`, -9.55%. As to `Cc1oc2nc3c(c(NC(=O)CN4CCCC4=O)c2c1C)CCCC3`, the activation was -3.82%. To `CN[C@H](CNC(=O)N1CCC[C@@H]([C@@H](OCCNC(=O)OC)c2cccc(Cl)c2)C1)C[C@H]1CCCOC1` belongs 11.5%; to `CCO[C@H]1CN(C2CCC(O)(c3ccc4c(c3)OCO4)CC2)C[C@@H]1NC(=O)CNC(=O)c1cccc(C(F)(F)F)c1` (stereo not given in full), 10.5%; to `CCn1c(=O)n([C@H]2CCCN(c3nccc(-c4cc5ccccc5o4)n3)C2)c2ccccc21`, -7.16%.

In the case of `COCc1c(Cl)ccc2c1CC[C@H]2c1ncc[nH]1`, the activation was 11%.

Regarding `CN(C)[C@@H]1CCc2[nH]c3ccc(NC(=O)c4ccc(F)cc4)cc3c2C1`, the activation is 0.477%.

In the case of `O=C(COc1ccc(Cl)cc1)NC1CCC(NC(=O)COc2ccc(Cl)cc2)CC1` (stereo not given), the activation was -5.25%. Turning to `Cc1ccc(NC(=O)C(=O)NC2CC(C)(C)NC(C)(C)C2)cc1`, the activation is -13.4%. As for `CC1(C)CCC(C)(C)c2cc(C#Cc3ccc(C(=O)O)cc3)ccc21`, the activation is -5.25%.

With `CCn1c2ccccc2c2cc(CNC)ccc21`, the activation was 12.4%.

Consider `COC1CCN(c2cccc(-c3cc(NC(C)=O)nc(-n4nc(C)cc4C)n3)n2)CC1`, for which the activation is -8.59%. As to `FC(F)(F)c1nnc2c(Sc3ccccc3)nc3ccc(Cl)cc3n12`, the activation was 29.1%.

Regarding `COc1ccccc1N1CCN(c2ncnc3n[nH]c(Br)c23)CC1`, the activation was 20.5%. With `COc1cc(C(=O)NCC2(N(C)C)CCCC2)cc(OC)c1OCc1ccccc1`, the activation is -8.11%. As for `Cc1cc(OCCCS(C)(=O)=O)cc(C)c1-c1cccc(COc2ccc3c(c2)OCC3CC(=O)O)c1` (stereo not given), the activation is 6.68%.
